For 109 sequences, median seed-adjusted z-score results are on record in PubChem BioAssay AID1347426 (Functional Genomics Laboratory (NCATS/FGL), 2020).

Among all 31,000 sequences or so, about 1,400 (4.5%) were called active. The sample as a whole holds a higher share of actives than the screen did. Values without a mark were called inactive.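 Rule for the calls: active = median seed-adjusted z-score above 1 or below -1; inactive = the rest.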

The nature of this experiment: Novel Modifiers of Survival Motor Neuron (SMN) Protein: Gene Identification via Genome-wide siRNA Screen.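 Note: luminescence tracks full-length SMN protein made from the SMN2 reporter.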 As to conditions: HEK293T SMN2-luciferase reporter, siRNA knockdown, 72 h; actives lie on both sides. Put shortly:
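Genome-wide siRNA screen (10418 genes, 3 siRNAs each, 1 pmol per well) by reverse transfection in HEK293T cells stably carrying an SMN2-luciferase reporter; luminescence after 72 hours, normalized to negative-control siRNA, log10-transformed, MAD-scored.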
In the case of GGGCUGCAAGUGGAAUUCATT against NR1H3, the median seed-adjusted z-score was 0.426. In the case of GCAUCUACCGGAUCCUGAUTT against DDX49 it was 0.0816.

GCUUCUCAUGGGAUCAAAATT against PGCP: the median seed-adjusted z-score is 0.145. In the case of CCAGCAUGGUUACUACGAATT against TRAIP it was -0.018; in that of GUCCCGAUCUGUGCUCUGATT against DUSP2, 0.576.

As to CCGGCUACACCUUCCGUAATT against DNAJB8, the median seed-adjusted z-score is -1.09 (active). Consider CUGGUACAGUGAUCGGGAATT against PCDH12, for which the median seed-adjusted z-score is 0.0177. In the case of GGUGGUAUCCUGUUCACAATT against TM9SF4 it was -0.0191; in that of GGAAACUCUGUUUACGUUATT against BTAF1, -1.19 (active). In the case of CCUUCAAGCUGCAGACUAATT against THBS4 it was -0.28; in that of GAGCAGUUCGAACACCUUATT against RBM4B, -0.251; in that of CCAUCUCUACCGACGAAGATT against ARHGEF1, -0.0658.

For the sequence GGACAAUCUUAUUCCUAUUTT against CFHR4, the median seed-adjusted z-score was -0.0972.

Regarding GCAUUGGUGUAUGGAAUUATT against SLC6A15, the median seed-adjusted z-score is 0.0939. To CAAUUCUUAUUGACUCAUATT against IFNA1 belongs -0.625. In the case of CAGCUGCUAUCAGAACGGATT against APBA2 it was 1.66 (active); in that of AGAUGAAUCUGGAAUCGGUTT against LCN1, 0.0607; in that of GCAAGUUAGUGGAUUAAAATT against FOXP1, -0.198. To CGUGGAAGGUGAGUAAUAATT against ZBTB40 belongs 0.187; to CCCUGUUAUGUCAAGCUUATT against SYNPR, 0.257. With GCCUUCAAUUUUCAUACAATT against ZNF19, the median seed-adjusted z-score is 0. In the case of GUAAGUCCCUUUAUUCACATT against GFRA4 it was -1.59 (active); in that of GCUAAGUACAAAUCAUUCATT against FCN1, 0.346. Consider GCAUGAUGGAUGUUGAUCATT against CCT5, for which the median seed-adjusted z-score is 0. In the case of GUCCUAUCACCGUAUCUUATT against SF3B4 it was -2.56 (active); in that of CACUGAAGCUGUACAACAATT against TSHR, 0.851; in that of CCACAUCUCUACUCGUGAATT against ULK4, 0.0834. In the case of GCAAGAGAGUCUCAAAUUUTT against EVX1, the median seed-adjusted z-score was 1 (active).

With GAAUAUAUCUAAAUCGCAUTT against RORA, the median seed-adjusted z-score is -0.144. Turning to GGCUGUUUGUGAUGGAUAATT against GALNT2, the median seed-adjusted z-score is 0.0798. On to CGAGAUCUCAAGUCUAACATT against ARAF, for which the median seed-adjusted z-score was 0.535. On to CACUGAAUGUGAGAGCUGUTT against HRC, for which the median seed-adjusted z-score was 1.06 (active).

Consider CGCUUGGAGAGGCUACAAATT against FXR2, for which the median seed-adjusted z-score is -0.133.

As for GACACUUGCUUAGAAGUAATT against LRP12, the median seed-adjusted z-score was 0.416.

UGAGCAGUGAGAACCCAUATT against PEAR1: the median seed-adjusted z-score was 0.071. To CCAACAAGCUGUCUCCCUATT against CENPB belongs 0.292; to GGACAACAUUUGACACCAATT against APOBEC2, 0.232. In the case of GCAACCUUCUAACUACGGUTT against HNRNPA2B1 it was 1.33 (active). In the case of AGACCGUAAUUAUCGUCCUTT against EDG1 it was -0.316; in that of AGAGGAAGAUAGAUUUUCUTT against PFDN5, 0.562.

GAAUGUUGACUCUACUGCATT against POLR3K: the median seed-adjusted z-score is 0.504.

Regarding CUACCAGGAUGUUGAUAAATT against ZNF761, the median seed-adjusted z-score was 0.291. To CGAGUGUCUUCACUACAAATT against IL3RA belongs -0.951; to GGUCGAAAAGCAAACUCAATT against PTPRN2, -0.104. In the case of ACAUGGACAAUGCCGCAGATT against HSPBP1 it was 0.368. To CUAAGACCAGUAUAGUAAATT against ARF6 belongs -0.805. As to GAUGGGUUCUUGAACAUAUTT against EXOG, the median seed-adjusted z-score is 0.746. For GCCUCUCAGAGAACUACGATT against LRRC33, the median seed-adjusted z-score is -0.194. To CGACAGGGUAUCCAACUAATT against WASL belongs 0.143. To CCCAGGCUCGAAUCCCAUATT against PLD3 belongs 0.066.

As for GAUGACUUUUGAUAGUGAATT against ODC1, the median seed-adjusted z-score was -1.64 (active). To CGCCGACUGUCAUGCUUCATT against FCN1 belongs 0.346. In the case of CGUCAUCUUUGCGAAGAUUTT against EHD2 it was 0.0989; in that of CCUCAGAUCUGAUGUCCAATT against VPS4A, 0; in that of GACAAAUGUUUGGUCAAUUTT against A2BP1, 1.17 (active). In the case of GAAGGGUUAUCGUCGGGAATT against SLC6A6 it was 0.0448.

AUAAAUUCCUGAUUGCUAATT against CXCL6: the median seed-adjusted z-score was 0.802. In the case of CAACUGCUAGCUGAACGAATT against ITIH2 it was 0.262.

Take GGACCUAUUCGUCAAAUCATT against SF3B14: the median seed-adjusted z-score was -1.26 (active). To GCUCGGCAUCUGUUGGUUATT against SIRT3 belongs -0.341; to GCAGAAUUACAAGACAAGATT against VWA5A, 0; to GGAACUAAACUUGAUCUUATT against RAC1, -0.0348.

Take AAAUGGAUGAGUUGCAAUUTT against PITX1: the median seed-adjusted z-score was 0.

With GGCCUACGUUUGAAAGACATT against ZNF792, the median seed-adjusted z-score was 0. For the sequence GCACCUUCCCAACCAUCAATT against GPX2, the median seed-adjusted z-score was -0.21. In the case of GGUCAACGAUGACAACCGATT against ITGB4 it was -0.226; in that of GCCUCUUAAUUUACCAGAATT against OGN, 0.0889; in that of GGACCCAAAUUCAGAAGAATT against ANKRA2, 1.26 (active). To GAAGGAAUGAAAUCCGGAATT against TRIM8 belongs -0.296; to GAGGCUUCAUUUUAGAAGATT against XPA, 2.03 (active). In the case of CCUUGACCAUGAAAAAGAATT against ZNF704 it was -0.15. For GAAGCGGCAUUAGCAGAGATT against ISOC1, the median seed-adjusted z-score is 0.104. In the case of GGAGGUUCAGAAGCACCUATT against PACSIN2 it was 0.73; in that of GCCUUCCACGCUUUCCUGATT against RGS16, 0; in that of GCAUCAACUUUGUGCAUGATT against PLTP, 1.09 (active). In the case of CAGUUUCAACUUUAUCAGATT against RNF144B, the median seed-adjusted z-score was 0.642. To GAAUGAGGUUGACUUCUAUTT against CASQ2 belongs 0.4; to GCUCCGCAAAUGUGGUUGATT against ZNF714, 0. To GGAAUGUCACGGCUAAUCATT against PITPNM3 belongs -0.0378; to CCACUAAAGGAUCAACGUATT against PHKB, -0.142. In the case of AGCUACCGAUGGAAGAGGATT against CLK3 it was -1.11 (active).

On to GCAUUGUCCGUCUUCAUCATT against GLP1R, for which the median seed-adjusted z-score was 0. To GGGCGAUUCCUGUCUAAGATT against PUM1 belongs 0.109. In the case of AGAUUAAGAUGUUCUACGATT against ADI1 it was 0.0593; in that of CUAAUUCAACAUUACAUCATT against ZNF550, 0.131; in that of AAGCUAUUGUGAUCUCUGATT against ZBTB3, -0.0419. In the case of GCAGACUCUCGACAUCCGATT against MAFK it was 1.73 (active); in that of GACCUUACCUCAGACUAGATT against EXOG, 0.746. Regarding GGACAUUGAUUAUAUUGGATT against GALC, the median seed-adjusted z-score is 0. To GCAUUGGGAUGUACUUGUATT against LRP12 belongs 0.416. To CCAUUGAUCUGCACUACUATT against NUP85 belongs 0.948. In the case of CCUGGAUACCCUAAGCAAATT against PSMD2 it was -1.44 (active); in that of CAUAGUCACAUGAUUAAUATT against POSTN, -0.45. Regarding GGGAUAUGAUAGAUCCUUATT against CPO, the median seed-adjusted z-score was 0.0875.

On to CAAUCGAACGUAAACAACATT against ADD3, for which the median seed-adjusted z-score is 0.0741. To GAUGGGACAUCGUUGCUCATT against OASL belongs 1.02 (active). In the case of GGCCUUACCAAUCAUCAUUTT against SLC28A2 it was -0.076; in that of CGACUACAUGUUCAAGAUUTT against RAB3A, -0.0787. In the case of GGCUGUUCGAGUCCUGAAATT against FMO1 it was 0.323; in that of CAGCAGUACCGACAGAAGATT against ATAD3B, -0.624; in that of CGAUCAAUGUUAGAAGUUATT against ACTR2, 0.548. Regarding UCGAGCAACUUAUUCCAUATT against MED30, the median seed-adjusted z-score was -2.06 (active). To GCAUCUAAUACUUAUGGAATT against MS4A4A belongs 0.296; to CAAACUUCCCGAUAGAGAATT against CTDP1, -2.29 (active); to GGACAUACACUGAGAGUCATT against PDLIM2, 0.267. To GGAAGAUUAUUACAGUCGATT against RERE belongs 0.129.

For GCAUUUCACCAUUCAAACATT against PCSK9, the median seed-adjusted z-score is 0.146. For GAGAAGAACUCGUACCUCUTT against ZNF783, the median seed-adjusted z-score was 0.284. In the case of CAUGUGCUAUCGAAAGUAUTT against TCEB1 it was 1.08 (active).
